Screens from PubChem BioAssay.
CYP2C19 inh: blocks human cytochrome P450 2C19; CYP2C19 Supersomes, luciferin-H EGE luminescence, 30 min; inhibition, % at 5 µM; 96,000 compounds, 21% hits; AID 778;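 active = CYP2C19 inhibition above a set limit at 5 µM in the primary screen, cut at about 50% in these data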;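 note: plate controls were negative control wells for no effect and 2.5 mM tranylcypromine positive control for full effect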
Target sequence (P33261 whole entry, looked up): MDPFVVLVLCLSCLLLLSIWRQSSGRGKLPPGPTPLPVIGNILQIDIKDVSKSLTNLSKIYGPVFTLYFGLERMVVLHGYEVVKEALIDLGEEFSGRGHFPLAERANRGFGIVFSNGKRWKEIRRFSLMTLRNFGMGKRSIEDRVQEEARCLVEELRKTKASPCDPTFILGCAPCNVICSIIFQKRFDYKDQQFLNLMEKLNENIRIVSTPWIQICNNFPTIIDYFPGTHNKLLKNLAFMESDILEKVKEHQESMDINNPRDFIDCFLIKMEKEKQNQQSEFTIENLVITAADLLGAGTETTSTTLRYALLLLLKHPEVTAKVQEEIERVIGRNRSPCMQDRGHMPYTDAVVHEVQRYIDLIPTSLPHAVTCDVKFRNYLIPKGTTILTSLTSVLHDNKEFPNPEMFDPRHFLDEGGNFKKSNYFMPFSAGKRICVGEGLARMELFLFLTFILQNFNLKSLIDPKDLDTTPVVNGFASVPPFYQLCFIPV
CYP2C9 inh: blocks human cytochrome P450 2C9 | P11712 | CYP2C9 Supersomes, luciferin-H conversion, luminescence | inhibition, % at 5 µM | 96,000 compounds, 20% hits | AID 777;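 active = blocking of liver enzyme CYP2C9 beyond about 50% at 5 µM, limit read from the data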
CYP2C19 act: cytochrome P450 2C19 (human) activation; P33261; recombinant CYP2C19, luciferin-H EGE luminescence; stronger effect = higher value; 0 = fully inhibited enzyme, 1 = untreated enzyme; activation factor at 5 µM; 96,000 tested, under 10 active; AID 1025;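 active = activation factor of at least 2 at 5 µM in the primary screen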;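 note: 0 = wells with 2.5 mM tranylcypromine and 1 = vehicle-only wells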
CYP2C9 activ: CYP2C9 (human) activation; 96,000 compounds, 1.4% hits; activation factor at 5 µM; AID 1024; recombinant CYP2C9, luciferin-H conversion, luminescence; stronger effect = higher value; factor 1 = untreated enzyme, 0 = blocked;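 active = activation factor of 2 or more for CYP2C9 at a 5 µM dose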;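 note: 0 = sulfaphenazole-blocked wells and 1 = vehicle-only wells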
PLAP act: human PLAP activation | P05187 | 96,000 compounds, 1.2% hits | purified PLAP enzyme, luminescent substrate read-out; stronger effect = higher value | activation fold at 20 µM; in the data active = activation fold above about 2
The depositor's hits bear a star; / = not tested or not shown. An excerpt weighted towards active compounds, which were near 31% of everything screened.

SMILES | CYP2C19 inh | CYP2C9 inh | CYP2C19 act | CYP2C9 activ | PLAP act
O=C(c1ccccc1)c1ccc(N2CCNCC2)cc1 | 76.9* | 44.2 | 0.2 | 0.6 | 1.2
O=C(O)c1ccc2c(c1)C(=O)N(CCC1=CCCCC1)C2=O | 0.8 | 15.6 | 1 | 0.8 | 1.1
COC(=O)C1=C(C)Nc2ncnn2C1c1ccc(OCc2ccccc2)cc1 (stereo unspecified) | -10.6 | -0.7 | 1.1 | 1 | 0.9
O=C(O)c1ccc(S(=O)(=O)c2ccc3c(c2)C(=O)N(Cc2ccco2)C3=O)cc1 | -24.2 | 3.5 | 1.2 | 1 | 1.1
CCOC(=O)Cc1csc(NC(=O)c2sc3nc4ccc(CC)cc4cc3c2N)n1 | 41.2 | 62.6* | 0.6 | 0.4 | 1.1
Cc1ccc(-c2nc(-c3ccccc3)no2)c(Cl)c1 | -13.9 | -14.2 | 1.1 | 1.1 | 0.9
Cc1ccc(CSc2nnc(-c3ccccc3N)c(=O)[nH]2)cc1 | 15.1 | 92.3* | 0.8 | 0.1 | 1.3
CCN1C(=O)c2c(C)nc3ccccc3c2C1=O | 58.3* | 35.7 | 0.4 | 0.6 | 1.1
COc1ccc(CCCc2nnc(SCC(=O)Nc3nccs3)n2C)cc1C | 59.1* | -31.2 | 0.4 | 1.3 | 1.2
COc1ccc(C(=O)SC2=NCCS2)cc1OC | 24.7 | -109.1 | 0.8 | 2.1* | 0.9
COc1ccccc1N1CCN(C(=O)c2c(-c3ccccc3)noc2C)CC1 | 55.1* | 28.0 | 0.4 | 0.7 | 1.3
CCOC(=O)c1[nH]c2ccc(OC)cc2c1NC(=O)CN1CCC2(CC1)OCCO2 | 35.2 | 11.9 | 0.6 | 0.9 | 1.4
C=CCn1c(SCc2csc(C)n2)nc2sc3c(c2c1=O)CCCCC3 | 45.4 | 88.3* | 0.5 | 0.1 | 1.5
COc1ccc(-c2nn(C)c(=O)c3ccccc23)cc1NS(C)(=O)=O | 46.9 | 50.8* | 0.5 | 0.5 | 1.6
Cc1cc(C)cc(N=c2c([N+](=O)[O-])nn(-c3cccc(Cl)c3)n2O)c1 | 25.1 | 22.1 | 0.7 | 0.8 | 0.7
COc1ccc2[nH]cc(C(=O)CN3CCN(C/C=C/c4ccccc4)CC3)c2c1 | 1.8 | 36.3 | 1 | 0.6 | 1.7
O=c1c2ccsc2ncn1Cc1ccccc1F | 42.0 | 3.8 | 0.6 | 1 | 1
COC(=O)NCC1(C)CC(NC(=O)OC)CC(C)(C)C1 (stereo unspecified) | 76.9* | -17.0 | 0.2 | 1.2 | 1.1
c1ccc(-c2ccc(OCCOCCn3cncn3)cc2)cc1 | 94.7* | 67.0* | 0.1 | 0.3 | 1.6
Cc1nonc1NC(=O)CSc1nc(C2CCCCC2)nc2ccccc12 | 1.6 | 50.1* | 1 | 0.5 | 1.1
CCCC(c1nnnn1CCOC)N1CCN(c2cccc(OC)c2)CC1 (stereo unspecified) | 33.6 | 25.7 | 0.7 | 0.7 | 1
CCN(CC)S(=O)(=O)c1ccc(C(=O)NCc2ccc3c(c2)cc(C)n3C)cc1 | 4.6 | 47.0 | 1 | 0.5 | 1
Cc1cc([N+](=O)[O-])nn1CC(=O)N1CCc2ccccc2C1 | 27.8 | 22.1 | 0.7 | 0.8 | 0.9
Oc1ccccc1C1Nc2cccc3cccc(c23)N1 | 40.7 | -0.5 | 0.6 | 1 | 1.2
CCCCSc1nc(C)c(CC(=O)OC)c(=O)[nH]1 | 8.1 | -7.2 | 0.9 | 1.1 | 1.1
SMILES | CYP2C19 inh | CYP2C9 inh | CYP2C19 act | CYP2C9 activ | PLAP act
O=C(Nc1ccc(N2CCN(C(=O)c3ccco3)CC2)cc1)C(c1ccccc1)c1ccccc1 | 86.0* | 61.1* | 0.1 | 0.4 | 2.5*
Cc1oc(-c2ccccc2)nc1CS(=O)CC(=O)N1CCc2ccccc2C1 (stereo unspecified) | 60.9* | 67.9* | 0.4 | 0.3 | 1.6
C/C(O)=C(\C#N)c1nc2ccccc2[nH]1 | 3.5 | 27.0 | 1 | 0.7 | 1
CCCCCCNC(=O)c1c(O)c2ccccc2[nH]c1=O | 18.0 | 27.7 | 0.8 | 0.7 | 1.1
COCCCNC(=O)CN(c1cccc(Cl)c1)S(C)(=O)=O | 13.9 | -28.0 | 0.9 | 1.3 | 0.9
COc1ccc(CCNCc2csc3nc4ccccc4n23)cc1OC | 20.5 | 25.0 | 0.8 | 0.8 | 0.9
CCOC(=O)C1=C(C)NC(=O)C(C#N)C1c1ccncc1 (stereo unspecified) | 4.6 | 50.4* | 1 | 0.5 | 0.9
COC(=O)CSc1c(-c2ccccc2)c2cc(Cl)ccc2[nH]c1=O | 33.6 | 32.4 | 0.7 | 0.7 | 0.9
COc1ccc(C2C(C(=O)NCc3ccco3)CCC(=O)N2c2ccc(OC)cc2)cc1 (stereo unspecified) | 4.8 | 12.3 | 1 | 0.9 | 1.2
COc1ccc2c(c1)sc1nc(-c3ccccc3)cn12 | 82.1* | 92.1* | 0.2 | 0.1 | 1.3
CCC(CC)NC(=O)COC(=O)c1ccc(NS(=O)(=O)c2ccc3c(c2)OCCO3)cc1 | 84.4* | 98.6* | 0.2 | 0 | 1.9
COC(=O)CSc1nnnn1-c1cccc2ccccc12 | 31.0 | -220.7 | 0.7 | 3.2* | 1.1
COc1ccc(S(=O)(=O)n2nc(OC(=O)c3c(-c4ccccc4Cl)noc3C)cc2N)cc1 | 38.2 | 94.2* | 0.6 | 0.1 | 1.2
COc1cccc(NC(=O)N2CCN(c3ccc(C(F)(F)F)cn3)CC2)c1 | -1.0 | 4.2 | 1 | 1 | 1.1
COc1ccc(OCCNc2cc(N3CCCCC3)ccc2[N+](=O)[O-])cc1 | 20.0 | 49.0 | 0.8 | 0.5 | 1.1
Cc1sc2c(=O)n3c(nc2c1C(=O)NCCCN1CCOCC1)CCCCC3 | 85.5* | 90.4* | 0.1 | 0.1 | 1.5
Cc1cc(C)c(C)c(/C=C(/C#N)C(N)=S)c1C | 24.5 | 64.6* | 0.8 | 0.4 | 1.1
CC(C)Sc1nc(N2CCOCC2)c2c(c1C#N)CC(C)(C)SC2 | 69.7* | 95.0* | 0.3 | 0.1 | 0.9
COC(=O)c1ccccc1NC(=O)CSc1nccn1C | 85.3* | 7.1 | 0.1 | 0.9 | 1
Cc1ccccc1NC(=O)CN1C(=O)S/C(=C\c2cccn2-c2cccc(C(=O)O)c2)C1=O | 6.4 | 75.1* | 0.9 | 0.2 | 1.4
Cc1ccccc1NS(=O)(=O)c1ccc(NC(=O)c2nc3ncccn3n2)cc1 | 11.6 | 45.7 | 0.9 | 0.5 | 0.9
Cc1ccc(-n2nc3c(c2NC(=O)c2c(-c4ccccc4Cl)noc2C)CSC3)cc1 | 22.2 | 37.4 | 0.8 | 0.6 | 1.3
COC(=O)CSC1=NS(=O)(=O)c2ccccc21 | -26.2 | -16.9 | 1.3 | 1.2 | 1
COc1cccc(NS(=O)(=O)c2ccc3[nH]cc(C(=O)NC4CC4)c(=O)c3c2)c1 | 13.0 | 52.0* | 0.9 | 0.5 | 0.9
